Consider 87 compounds from PubChem BioAssay AID652257 (The Scripps Research Institute Molecular Screening Center, 2013).

“And” between values parts separate entries of the source, which are not always exact repeats. Identical values can stand only once. In all, about 370,000 compounds went through this assay and about 4,800 (1.3%) were called active.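 Rule for the calls: active = inhibition above about 21% made by adding two undisclosed values (limit read from the data); inactive = the rest.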 The sample as a whole holds a higher share of actives than the screen did. Some compounds were tested as several samples or in several runs, with calls that do not always agree.

Sequence of Protein arginine N-methyltransferase 1 (Homo sapiens) (Q99873 whole entry, looked up): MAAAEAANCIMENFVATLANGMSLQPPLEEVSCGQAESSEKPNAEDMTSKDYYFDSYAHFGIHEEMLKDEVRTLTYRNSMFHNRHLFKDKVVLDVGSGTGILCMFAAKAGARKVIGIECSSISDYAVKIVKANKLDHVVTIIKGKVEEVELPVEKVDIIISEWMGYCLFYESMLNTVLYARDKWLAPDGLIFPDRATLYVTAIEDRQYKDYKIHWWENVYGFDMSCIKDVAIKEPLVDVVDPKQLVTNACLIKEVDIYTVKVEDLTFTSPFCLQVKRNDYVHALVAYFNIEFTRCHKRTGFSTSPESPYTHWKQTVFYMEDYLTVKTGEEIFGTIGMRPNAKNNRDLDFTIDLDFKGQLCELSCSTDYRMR

This assay concerns the target Protein arginine N-methyltransferase 1 (Homo sapiens) (UniProt Q99873). As to the kind of experiment: human PRMT1 activity-probe blockers – biochemical, fluorescence polarization, primary screen (AID 652257). As to conditions: recombinant PRMT1, activity-based probe fluorescence polarization; at 2.79 µM; stronger effect = higher value. (Polarisation of emitted light reports the rotation of a fluorescent probe.)
For orientation: inhibition means the change of the read-out against control, counted positive when it falls. In the case of `Cc1ccccc1CS(=O)(=O)Cc1ccc(C(=O)Nc2ccc(Cl)cc2)o1`, the inhibition was 5.39% (inactive).

Regarding `CN(CCO)c1cccc2c1S(=O)(=O)N(Cc1cn(Cc3ccc(C(F)(F)F)cc3)nn1)Cc1ccccc1O2`, the inhibition was 4.68% (inactive).

Regarding `C1CC1Cc1noc(CN2CCN(CC3CC3)CC2)n1`, the inhibition is -0.03% (inactive).

For the compound `C#CCCN([C@H](C(=O)OC)C(C)C)S(=O)(=O)c1ccc(F)cc1Br`, the inhibition was 1.71% (inactive).

`CC[C@]1(O)C[C@@H]2CN(CCc3c([nH]c4ccccc34)[C@@](C(=O)OC)(c3cc4c(cc3OC)N(C)[C@H]3[C@@](O)(C(=O)OC)[C@H](OC(C)=O)[C@]5(CC)C=CCN6CC[C@]43[C@@H]65)C2)C1`: the inhibition was 4.62% (inactive).

Regarding `N#CC1=C(N)Oc2[nH]c(=S)[nH]c(=O)c2C12C(=O)Nc1ccccc12` (configuration not stated), the inhibition is 37.2% (active).

With `CCCCCCN1CCS(=O)(=O)N(Cc2ccc(C(F)(F)F)cc2)C(C(=O)OC)C1` (configuration not stated), the inhibition was 0.07% (inactive).

Turning to `COc1ccc(COCCN2CCN(S(=O)(=O)c3ccccc3)CCC2=O)cc1`, the inhibition was 1.29% (inactive).

With `Cc1cc(C(=O)OCC(=O)c2c(N)n(C)c(=O)n(C)c2=O)c(C)o1`, the inhibition was -0.81% (inactive).

Take `S=c1[nH]nc(-c2ccco2)n1/N=C/c1ccc(Br)s1`: the inhibition is 34.3% (active).

With `Cc1cc(C)n(-c2nc(O)cc(=O)[nH]2)n1`, the inhibition is -0.2% (inactive).

As for `COC(=O)C[n+]1cccc2ccccc21`, the inhibition was 38.1% (active).

With `O=C(CC1N=C2c3ccccc3N=C(SCc3ccccc3Cl)N2C1=O)NCc1ccco1` (configuration not stated), the inhibition is 26.2% (active).

For `O=S(=O)(Nc1n[nH]c(C(F)(F)F)n1)c1ccccc1`, the inhibition was -0.91% (inactive).

Consider `CC(=O)Nc1ccc(OC[C@@H](O)CN2CCC(C(O)(c3ccccc3)c3ccccc3)CC2)cc1`, for which the inhibition was -3.02% (inactive).

For `CC(=O)N1CC[n+]2c(-c3ccc([N+](=O)[O-])cc3)csc21`, the inhibition was 52.3% (active).

On to `NS(=O)(=O)c1cccc(NC(=O)COC(=O)/C=C/c2ccco2)c1`, for which the inhibition is 8.16% (inactive).

In the case of `C=CCN1C(C(=O)OC)CN(Cc2cn(Cc3ccccc3)nn2)CCS1(=O)=O` (configuration not stated), the inhibition is -1.05% (inactive).

As to `CC(CCN1CCC(C(O)(c2ccccc2)c2ccccc2)CC1)Oc1ccc(C(F)(F)F)cc1` (configuration not stated), the inhibition is 0.57% (inactive).

For `CCCn1c(C(O)c2cc(OC)ccc2OC)nc2ccccc21` (configuration not stated), the inhibition is 23.1% (active).

For the compound `C=CCn1c(=S)[nH]c2scc(-c3ccco3)c2c1=O`, the inhibition was 38.1% (active).

For the compound `COc1ccccc1NC(=O)/C=C/C(N)=O`, the inhibition was 62.4% (active).

On to `Cc1ccccc1NC(=O)C1CCN(c2ncccn2)CC1`, for which the inhibition was 8.54% (inactive).

With `O=C(OCC(=O)N1CCCCCC1)c1cccc(Cl)c1Cl`, the inhibition was -1.11% (inactive).

For the compound `COc1ccc(NC(=O)CN(C)C(=O)c2cc(-c3ccc(C)o3)nc3ccccc23)cc1`, the inhibition was 26.9% (active).

As for `O=C(N/N=C/C=C/c1ccco1)c1cccs1`, the inhibition is 17.1% (inactive).

On to `COc1ccc(-n2c(SCC(=O)NC3CCCC3)nnc2-c2ccncc2)cc1`, for which the inhibition was 4.19% (inactive).

Turning to `CN(C)c1ccc(CNC(=O)CN2C(=O)COc3ccc(S(=O)(=O)N4CCCC4)cc32)cc1`, the inhibition was -4.13% (inactive).

Take `COC(=O)[C@@]12C[C@@H](CC(=O)NCCCCc3ccccc3)C(=O)N(CCc3ccc(OC)c(OC)c3)C1=CCC(C)(C)C2`: the inhibition is 3.69% (inactive).

On to `Cc1cc(C(=O)Nc2ccc(C)c(S(=O)(=O)N3CCOCC3)c2)c2ccccc2n1`, for which the inhibition was 0.88% (inactive).

For the compound `COc1ccccc1C(C)NC(=O)Cc1ccsc1` (configuration not stated), the inhibition is -0.88% (inactive).

With `CSc1nsc(SCC(=O)Nc2cc(C(=O)O)ccc2C)n1`, the inhibition was 20.1% (inactive).

Take `CC1CCN(C(=O)c2ncn3c2C(=O)N[C@@H](C)C3)CC1`: the inhibition was -0.43% (inactive).

Take `O=C(COc1ccc(Cl)cc1[N+](=O)[O-])N1CCCCC1`: the inhibition was -4.9% (inactive).

In the case of `Cn1c(C(=O)NCCCN2CCCCC2)cc2sccc21`, the inhibition is -0.77% (inactive).

Consider `CCOC(=O)[C@]12CCCC3=C1N(CCC3)C(=O)[C@@H](CC(=O)N1CCSCC1)C2`, for which the inhibition was -9.78% (inactive).

As to `COC(=O)[C@]12C[C@H](CC(=O)NCc3ccccc3)C(=O)N(CCC3=CCCCC3)C1=C[C@H](C(C)C)O[C@@H]2C1CC1`, the inhibition was -0.96% (inactive).

`CCCNC(=O)Nc1ccc2c(c1)C(=O)N(C)[C@H]1CC[C@H](CC(=O)NCC3CCCCC3)O[C@@H]1CO2`: the inhibition was 1.64% (inactive).

For the compound `COC(=O)C1CN(CCc2ccccc2)CCS(=O)(=O)N1Cc1ccc(F)cc1` (configuration not stated), the inhibition is 0.22% (inactive).

Turning to `O=C(NCCCN1CCN(c2ccc(F)cc2)CC1)Nc1ccc([N+](=O)[O-])cc1`, the inhibition was -0.66% (inactive).

Take `CC(=O)Nc1ccc(NS(=O)(=O)c2cc(C)sc2C)cc1`: the inhibition was 3.68% (inactive).

For the compound `Cc1ccccc1NC(=O)CSC1=NCCN1`, the inhibition is 9.55% (inactive).

As to `CCc1cccc2c3c([nH]c12)C(CC)(CC(=O)O)OCC3` (configuration not stated), the inhibition was 1.16% (inactive).

As for `O=C1CC[C@@H](COc2ccc3[nH]cc(-c4ccccc4)c3c2-c2ccccc2)N1`, the inhibition was -0.73% (inactive).

For the compound `O=C(NCC1COc2ccccc2O1)c1ccc(NC(=O)c2cc(F)ccc2F)cc1` (configuration not stated), the inhibition was 4.4% (inactive).

Turning to `C=CCN1C(=O)[C@@H](CC(=O)N2CCN(C(=O)c3ccco3)CC2)[C@]2(C(=O)OC)CCCCC=C12`, the inhibition is 0.68% (inactive).

With `CN1CCCc2nc(-c3ccccc3)ccc21`, the inhibition is -1.81% (inactive).

Consider `COc1ccc(-n2c(SCC(=O)Nc3ccc4cn[nH]c4c3)nnc2-c2cccnc2)cc1`, for which the inhibition is -1.98% (inactive).

For the compound `O=c1c2ccccc2c(-c2ccc(Br)cc2)nn1Cc1ccccc1`, the inhibition was 3.02% (inactive).

In the case of `Cc1cc2nc3c(=O)[nH]c(=O)nc-3n(C[C@H](O)[C@H](O)[C@H](O)CO)c2cc1C`, the inhibition is 85.4% (active).

For `COc1cccc(CSc2nnc(-c3cccnc3)n2Cc2ccccc2)c1`, the inhibition is 4.89% (inactive).

As for `Cc1ccc(-c2nc(C3CCCN(S(=O)(=O)c4ccc(Br)s4)C3)no2)cc1` (configuration not stated), the inhibition is 3.15% (inactive).

For the compound `Cc1nn(-c2ncccn2)c2c1C(=O)CC(C)(C)C2Br` (configuration not stated), the inhibition is -1.26% (inactive).

For the compound `O=C1CCC2(CCC(c3ccc(Cl)cc3)CC2)N1CCO` (configuration not stated), the inhibition was -4.08% (inactive).

With `O=C(COC(=O)COc1cc(Cl)c(Cl)cc1Cl)NC1CC1`, the inhibition is 0.44% (inactive).

As for `Cc1ccccc1N1CC(C(=O)Nc2nnc(SCCC3OCCO3)s2)CC1=O` (configuration not stated), the inhibition is 5.12% (inactive).

As for `CO/N=C(\C(=O)N[C@@H]1C(=O)N2C(C(=O)O)=C(COC(C)=O)CS[C@H]12)c1csc(N)n1` (stereo in doubt), the inhibition was 16% (inactive) and 23.3% (active) and 25.5% (active).

In the case of `Cc1cc(/C=N/Nc2ccc([N+](=O)[O-])cn2)c(C)n1-c1cccc(C(=O)O)c1`, the inhibition is 23.6% (active).

As for `CC1(C(=O)NCc2ccc3c(c2)OCO3)CCN1C(=O)Cc1cccs1` (configuration not stated), the inhibition was 0.09% (inactive).

Take `C=CCn1c2c(c3ccccc31)CCC2`: the inhibition was 0.09% (inactive).

On to `Cc1cccc(C)c1NC(=O)N1CC(C)OC(C)C1` (configuration not stated), for which the inhibition was 1.08% (inactive).

As for `CC(C)C(C#CC1CC1)N(Cc1ccc2c(c1)OCO2)C(N)=NC(=O)/C=C/c1cccc(C(F)(F)F)c1` (configuration not stated), the inhibition was 1.58% (inactive).

In the case of `Cc1cccc(NC(=O)CSc2nnc(NC(=O)CN3CCOCC3)s2)c1`, the inhibition is 0.98% (inactive).

`Cc1ccc(-n2c(SCC(=O)Nc3cccc4ccccc34)nnc2-c2ccco2)cc1`: the inhibition is 1.53% (inactive).

Consider `FC(F)(F)c1nc2ccccc2nc1N/N=C/c1ccc(Cl)cc1`, for which the inhibition is 66.9% (active).

With `Cc1ccc(NC(=O)c2cc(-c3ccc(C)o3)nc3ccccc23)nc1`, the inhibition is 47.4% (active).

Take `Cn1sc(=O)c2cc(S(=O)(=O)NC3CC3)ccc21`: the inhibition is 36.8% (active).

For the compound `Cc1cc(Br)cn2c(Cc3cccc(F)c3)c(-c3cccc(Br)c3)nc12`, the inhibition was -2.69% (inactive).

As for `O=C(CN1CCN(c2ccc(O)cc2)CC1)Nc1ccc(-c2ccccc2)cc1`, the inhibition was 21.2% (active).

Turning to `Cc1nc2sc(C(c3ccco3)N3CCC4(CC3)OCCO4)c(O)n2n1` (configuration not stated), the inhibition was 8.34% (inactive).

For the compound `COc1ccnc(C(=O)N2CCC(Oc3cccnc3)CC2)c1`, the inhibition is 2.35% (inactive).

Turning to `CNc1nc(=O)n(C2CCCO2)cc1C` (configuration not stated), the inhibition was 4.11% (inactive).

`O=C(c1ccccc1)c1ccc(-c2ccccc2C(=O)NC2CCCCN(Cc3ccc(Cl)cc3)C2=O)cc1` (configuration not stated): the inhibition is -3.72% (inactive).

Regarding `Cc1ccc(-c2nn(-c3ccccc3)cc2CN(Cc2ccccc2)C(=O)CCC(=O)O)o1`, the inhibition is 30.5% (active).

With `CN1CC(=O)N=C1N`, the inhibition is -1.28% (inactive) and 0.16% (inactive).

For `CCOC(=O)c1cccc(NC(=O)CN(C)S(=O)(=O)c2ccc(-c3cocn3)s2)c1`, the inhibition is -6.43% (inactive).

For `CCOc1ccc(N(C)Cc2cc(=O)oc3ccc(OC)cc23)cc1`, the inhibition was -2.23% (inactive).

Consider `CC(NC(=O)Nc1ccccc1)C(c1cccs1)N1CCN(c2ccccc2)CC1` (configuration not stated), for which the inhibition was 0.36% (inactive).

As for `CCC(NC(=O)C1C2C=CC3(CN(Cc4ccccc4)C(=O)C13)O2)c1ccccc1` (configuration not stated), the inhibition was 2.19% (inactive).

As for `CCOC(=O)C1(Cc2ccccc2)CCN(Cc2cn(C(C)=O)c3ccccc23)CC1`, the inhibition is 2.34% (inactive).

Consider `CCCCN1CCN(C(=O)c2ccc3c(c2)NC(=O)C(C)(C)O3)CC1`, for which the inhibition is -4.36% (inactive).

As to `CCN(C(=O)Nc1cccc2ccccc12)c1ccccc1`, the inhibition is 9.59% (inactive).

As to `CSCCNC(=O)c1ccc2nc(Cc3ccccc3F)oc2c1`, the inhibition was 3.93% (inactive).

Consider `COc1ccc(CNC(=O)CCC(=O)Nc2nnc(C(C)C)s2)cc1`, for which the inhibition was 6.7% (inactive).

For the compound `Cc1ccsc1-c1cc(C(=O)O)c2c(ccc3ccccc32)n1`, the inhibition is -0.02% (inactive).

For `Cc1nnsc1C(=O)Nc1cccc(Cl)c1C`, the inhibition is 2.23% (inactive).

As to `CCOc1ccc(NC(=O)CCCCCN2C(=O)[C@@H]3Cc4ccccc4CN3C2=O)cc1`, the inhibition is 0.46% (inactive).
